Screening data: PubChem, National Center for Advancing Translational Sciences (NCATS)
Only some compounds are listed: those with a hit (about 1.1% of all), similar ones and a draw of the others.
RGS4 inh: inhibitors of human regulator of G protein signaling 4; Potency, µM (doses to about 114 µM), for the others: at the top dose activity change, negative = inhibition, most hits filed as inhibitors; Transcreener GDP fluorescence polarization, RGS4-accelerated GTP hydrolysis; 390,000 compounds, 0.039% hits; P49798; AID 504845; note: nearly all actives have a fitted effect of over 75% in size
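MLSMR compounds (23 nl, pin-transferred) preincubated 10 min at room temperature with a 500nM (2x) first reagent, then RGS4 at 900nM (2x) plus Transcreener GDP mix added; fluorescence polarization (620/688 nm) read before and after 90 min at 30 °C.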
TrxR1 substrate: rat thioredoxin reductase 1 substrate activity; O89049; Potency, µM (series often up to 114 µM), inactives show at the top dose activity change, negative = substrate turnover; 390,000 compounds, 0.01% hits; purified TrxR1 substrate turnover, NADPH consumption readout; note: nearly all actives have a fitted effect of over 50% in size
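Rat TrxR1, dispensed at 90 nM, was prereduced with 400 uM NADPH (final) for 5 min at ~22 deg C, then incubated with compound 15 min before 400 uM selenite. A first-read NADPH fluorescence drop versus no-compound background flagged substrates.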
mIDH1 inhibitor: human IDH1 R132H inhibition; Potency, µM (top dose mostly 76.6 µM), for the others: at the top dose activity change, negative = inhibition, hits mostly inhibitors; IDH1-R132H enzyme, NADPH consumption, diaphorase/resazurin fluorescence; O75874; 390,000 compounds, 0.093% hits; AID 602179; note: nearly all actives have a fitted effect of over 65% in size
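IDH1-R132H (0.5 ug/mL dispensed) in pH 7.5 Tris buffer was preincubated 30 min with compound, then given a substrate mix of 0.016 mM NADPH and 2 mM alpha-KG for 80 min at room temperature; remaining NADPH was read by diaphorase/resazurin fluorescence.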
Eya2 phos inh: blocks the phosphatase activity of human Eya2; O00167; AID 488837; Potency, µM (top dose mostly 76.9 µM), for the others: top-dose activity, negative = inhibition, actives largely listed as inhibitors; 330,000 compounds, 0.006% hits; recombinant Eya2, OMFP fluorescence dephosphorylation (OMFP is methylfluorescein phosphate)
Target sequence (O00167 whole entry, looked up): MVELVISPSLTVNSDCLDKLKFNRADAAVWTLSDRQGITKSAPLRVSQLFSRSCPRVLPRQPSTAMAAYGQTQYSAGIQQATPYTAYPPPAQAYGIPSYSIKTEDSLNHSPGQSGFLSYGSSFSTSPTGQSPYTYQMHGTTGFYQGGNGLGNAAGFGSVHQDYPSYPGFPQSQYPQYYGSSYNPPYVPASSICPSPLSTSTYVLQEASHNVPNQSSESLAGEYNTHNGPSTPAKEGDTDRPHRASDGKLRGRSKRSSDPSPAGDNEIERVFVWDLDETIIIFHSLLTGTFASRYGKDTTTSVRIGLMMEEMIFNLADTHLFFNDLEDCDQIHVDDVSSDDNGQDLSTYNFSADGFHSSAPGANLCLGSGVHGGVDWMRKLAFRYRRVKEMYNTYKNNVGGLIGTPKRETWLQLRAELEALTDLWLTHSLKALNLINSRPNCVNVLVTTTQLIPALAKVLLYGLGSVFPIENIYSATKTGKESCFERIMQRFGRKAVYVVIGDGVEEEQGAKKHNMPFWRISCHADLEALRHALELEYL
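Eya2 protein (added as 0.2 uM solution) was preincubated with compound for 10 min at ambient temperature in 50 mM HEPES pH 7.5, 50 mM NaCl, 5 uM MgCl2, 0.05% BSA, 1 mM DTT. OMFP (added at 50 uM) then reacted 10 min; fluorescence read at 485/525 nm.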
rTrxR1 inhibitor: inhibitors of rat thioredoxin reductase 1; Potency, µM (series often up to 114 µM), inactives show at the highest dose activity change, negative = inhibition, actives largely listed as inhibitors; O89049; AID 588453; recombinant rTrxR1, NADPH fluorescence consumption, selenite substrate; 390,000 compounds, 1% hits; note: nearly all actives have a fitted effect of over 65% in size
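Rat TrxR1 (90 nM in the dispensed reagent) was pre-reduced with 400 uM NADPH for 5 min at room temperature, then incubated with compound for 15 min. After 400 uM selenite was added, NADPH fluorescence (Ex 340/Em 450 nm) was followed for 8 min.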
Active calls of the source: *; i = inactive; ? = inconclusive; · = no result given; ! = not active in a repeat; [ ] = remark or other dose. Calls come from the whole dose curve; as a rule, active = well fitted curve in the direction sought with a large enough effect; inconclusive = small, poorly fitted or top-dose-only effect, or another doubt; inactive = no such curve, though single readings can be large; an effect the other way counts as inactive or inconclusive. % is set by controls: 0 for no effect and ±100 for the full control effect; potency is the fitted concentration of half-maximal effect.

SMILES	RGS4 inh	TrxR1 substrate	mIDH1 inhibitor	Eya2 phos inh	rTrxR1 inhibitor
CCCCCc1nc2ccccc2c(=O)n1-c1ccc(C)cc1	-11%	0%	-1%	·	-3%
O=C(O)c1ccc2c(c1)C1C(Cl)C(Sc3ccccc3[N+](=O)[O-])CC1C(c1cccc([N+](=O)[O-])c1)N2 (stereo not given)	?	8%[57.1 µM]	?	-3%	-56%
CN1C[C@H](C(=O)N[C@]2(C)O[C@@]3(O)[C@@H]4CCCN4C(=O)[C@H](Cc4ccccc4)N3C2=O)C[C@@H]2c3cccc4[nH]cc(c34)C[C@H]21	?	?	·	-1%	-9%[57.1 µM]
O=C(CCN1CC2CCC(CC2)C1)c1cccs1	-49%	7%[11.4 µM]	2%	·	0.45µM*
CC(C)CC(=O)Nc1ccc(S(=O)(=O)N2CC3CC(C2)c2cccc(=O)n2C3)cc1 (stereo not given)	12%	1%	0%	1%	16%
N#CCCN	-6%[56.9 µM]	3%[57.1 µM]	·	2%	-6%[57.1 µM]
C=CC[C@@H](CC/C=C/C=C/CC/C=C\[C@@H]1CSC([C@@H]2C[C@@H]2C)=N1)OC	?	0%	-8%	-17%	50µM*
CCOc1ccc(Cc2c(O)[nH]c(=O)[nH]c2=O)cc1	-31%	-1%	-14%	23%	1%
COc1ccc(NP2(=O)OCC(C)(N)CO2)cc1 (stereo not given)	19%	6%[11.4 µM]	2%	·	8%[11.4 µM]
O=C(O)CCCc1ccc(N(CCCl)CCCl)cc1	-8%[56.9 µM]	12%[57.1 µM]	4%	-2%	50µM*
C=CCn1c(O)c(/C=C2/C=c3ccccc3=N2)c(=O)[nH]c1=S	-51%	-7%	-5%	15%	20µM*
Cc1ccc(N2CCNCC2C)cc1 (stereo not given)	-31%	-4%[11.4 µM]	5%	·	-12%[11.4 µM]
O=C1NC(=O)C(=Cc2ccccc2[N+](=O)[O-])C(=O)N1	?	6%	0%	·	7.9µM*
O=C(CCN1CCN(c2ccccc2)CC1)c1ccc(Br)cc1	?	4%	12%	4%	4µM*
CCN(CC)c1ccc(/C=C2/C(=O)NC(=O)N(CC3CCCO3)C2=O)cc1 (stereo not given)	-23%	-8%	-6%	15%	?
O=C(O)Cn1cc(/C=C2\C(=O)NC(=O)N(Cc3ccco3)C2=O)c2ccccc21	-28%	-22%	8%	-2%	32µM*
O=C1NC(=S)NC(=O)C1=Cc1ccc(Br)s1	?	2%	-10%	11%	4.5µM*
COc1cc(OC)cc(C(=O)Nc2ccc(Cl)cc2C(=O)c2ccccc2Cl)c1	5%	2%	-2%	·	4%
Cc1cccc(Cn2cccc(C(=O)Nc3cc(C)on3)c2=O)c1	7%	-1%[57.1 µM]	-8%	·	13%[57.1 µM]
COC(=O)[C@H]1C[C@@H]1[C@H](NP(=O)(c1ccccc1)c1ccccc1)c1ccccc1	-9%	5%	12%	5%	13%[57.1 µM]
O=C1/C(=C/c2ccccc2)C[C@@]2(O)[C@H]3Cc4ccc(O)c5c4[C@@]2(CCN3CC2CC2)C1O5 (stereo not given in full)	-33%	-1%	2%	-11%	35µM*
CCOC(=O)C1=CC(=C2C(=O)N(CC)C(=S)N(CC)C2=O)c2ccccc2O1	?	-10%	-3%	14%	40µM*
Cc1oc(-c2ccc(Cl)cc2)nc1CS(=O)CC(=O)N1CCC2(CC1)OCCO2 (stereo not given)	6%	25%	9%	15%	50µM*
C[N+](C)(C)CC(=O)O	8%[56.9 µM]	-2%[57.1 µM]	3%	-4%	27µM*!
CC(=O)NC(Cc1ccc(N(CCCl)CCCl)cc1)C(=O)O (stereo not given)	-9%	9%[57.1 µM]	6%	9%	32µM*
SMILES	RGS4 inh	TrxR1 substrate	mIDH1 inhibitor	Eya2 phos inh	rTrxR1 inhibitor
CNC(=O)Oc1cccc(-c2cn3cc(OC(=O)NC)ccc3n2)c1	?	55%	5%	2%	?
O=c1c2ccccc2nc(CSc2ncnc3nc[nH]c23)n1-c1ccccc1Cl	-12%	-10%	14%	0%	-10%[57.1 µM]
[O]=[Sb]([OH])([OH])[c]1ccccc1	?	-1%	·	·	6.3µM*
COC(=O)[C@@]1(Cc2ccccc2)[C@H]2C(=O)N(Cc3ccccc3)C(=O)[C@H]2[C@H]2CN=C(SCc3ccc(C#N)cc3)N21	-8%	6%	3%[38.3 µM]	4%	40%
Cc1cc2c(C(C)C)c(O)c(O)c(C=O)c2c(O)c1-c1c(C)cc2c(C(C)C)c(O)c(O)c(C=O)c2c1O	4.2µM*	?	·	32µM*!	40µM*
COc1ccc(-c2cc(=NCCCCCC(=O)O)c3cc(C)ccc3o2)cc1	-17%	i	10%	-14%	16µM*!
CSc1nc(N)c(N=Nc2ccc([As](=O)(O)O)cc2)c(=O)[nH]1	?	6%[57.1 µM]	0%	?	4µM*
O=C1NC(=O)C(=Cc2ccc(-c3ccccc3[N+](=O)[O-])o2)C(=O)N1	?	5%[57.1 µM]	17%	-3%	0%[57.1 µM]
C[C@H](CO)N1C[C@H](C)[C@@H](CN(C)C(=O)Oc2ccccc2)OCc2cnnn2CCCC1=O	·	·	10%	·	·
COc1ccc(NC2CC(=O)N(C(C)C)C2=O)cc1 (stereo not given)	-37%	2%[57.1 µM]	3%	1%	3.5µM*
O=C(CSc1ccc(-c2ccco2)nn1)Nc1ccccc1	-27%	7%[57.1 µM]	-2%	0%	20µM*
CC1=C(O)C(=O)C=C2C1=CC=C1C2(C)CCC2(C)C3CC(C)(C(=O)O)CCC3(C)CCC12C (stereo not given)	?	-14%	-27%	·	20µM*
N#CC1(c2ccccc2)CCN(C2CC(=O)N(c3ccc4c(c3)OCO4)C2=O)CC1 (stereo not given)	-14%	5%	2%	-7%	71µM*
O=c1[nH]c(=O)n(CC2CCCO2)c(O)c1/C=C1\C=Nc2ccccc21 (stereo not given)	-7%	-10%	-12%	14%	-23%
C=CCn1c(O)c(C=Nc2ccc(F)cc2)c(=O)[nH]c1=O	15%	-6%	-3%	-11%	6%
CNC(=O)Oc1ccc(-c2cn3cc(Cl)ccc3n2)cc1	-15%	39%	11%	-3%	22µM*
OCCN1CCN(CCCN2c3ccccc3Sc3ccc(C(F)(F)F)cc32)CC1	?	3%[57.1 µM]	3%	-8%	2%[57.1 µM]
CCN(CC)C(=O)c1ccc2c(c1)C1C(Cl)C(Sc3ccccc3[N+](=O)[O-])CC1C(C(=O)O)N2 (stereo not given)	-44%[11.4 µM]	4%	-3%	9%	50µM*
C[C@H]1CCCC=CC2C[C@H](O)C[C@@H]2[C@H](O)C=CC(=O)O1 (stereo not given in full)	·	2%	·	·	8%
CCCC(=O)NC(Oc1ccc(C(C)=O)cc1)C(Cl)(Cl)Cl (stereo not given)	-1%	2%	-1%	0%	25µM*
COC(=O)[C@@H]1C[C@H]1[C@@H](NP(=O)(c1ccccc1)c1ccccc1)c1ccccc1	28%	0%	-1%	8%	16µM*
